This is one part of a sample in which hits are shown more often than they occur.
HTT aggregate: mutant huntingtin aggregation inhibition; PC12 HttQ103-GFP aggregates, Acumen cytometry, 40 h; Potency, µM (doses to about 46.1 µM), for the others: top-dose activity change, negative = inhibition, actives largely listed as inhibitors; actives 1.1% (n = 220,000); AID 1688; also: potency is read from the fitted curve at half-maximal effect; % is scaled to controls: 0 for no effect and ±100 for the full control effect; nearly all actives have a fitted effect of over 60% in size
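PC12 cells stably carrying ecdysone-inducible HTT exon 1 Q103–GFP were induced with tebufenozide (100 nM final) and treated with library compounds in titration. GFP aggregates in lysates were counted by laser scanning cytometry.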
PNC inhibitor: perinucleolar compartment assembly inhibition; PC3M PTB-GFP, PNC prevalence imaging, 16 h; stronger effect = lower value; activity change (PNC), negative = inhibition, % at 10 µM; actives 3.1% (n = 140,000); AID 2417;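 active = readout at or below -70, meaning at least 70% loss of cells showing the perinucleolar compartment, a nuclear body marking cancer cells; inconclusive = readout between -30 and a set limit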;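 also: plate controls were DMSO wells for no effect and camptothecin positive control wells for full effect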
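Compounds are pinned in duplicate onto adhered PC3M cells stably expressing GFP-tagged PTB and incubated 16 h at 37 C. Cells are then fixed, nuclei stained with Hoechst, and PNC-positive cells counted.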
HTT cytoprotect: cytoprotection in Huntington HTT-Q103 PC12 cell model; Potency, µM (highest dose often 56.4 µM), without a hit: cytoprotection (ATP increase), hits mostly activators; PC12 HTT-Q103 induced, cytoprotection, ATP luminescence, 40 h; actives 0.14% (n = 230,000); AID 1471; also: potency is read from the fitted curve at half-maximal effect; % of control where 0% means no effect; nearly all actives have a fitted effect of over 45% in size
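Readout: ATPlite luminescence (ATP level). Model: stable PC12, inducible Htt exon1 Q103-GFP. Inducer: tebufenozide, 100 nM final. Compounds: dose series. No G418 in medium.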
Active calls of the source: *; ? = inconclusive; . = no result shown; [ ] = dose if it differs, or a comment. Unless noted, calls follow the shape of the dose curve; as a rule, active = well fitted curve in the direction sought with a large enough effect; inconclusive = small, poorly fitted or top-dose-only effect, or another doubt; inactive = no such curve, though single readings can be large; an effect the other way counts as inactive or inconclusive.

SMILES | HTT aggregate | PNC inhibitor | HTT cytoprotect
Cc1cc(C(N)=O)c2cc(Br)ccc2n1 | -17.4% | -89.5* | 3.2%[1.9 µM]
COc1cc(OC)nc(-n2ncc(Br)c(Br)c2=O)n1 | 4.47µM* | ? | .
COc1ccc(/C(C)=N\Nc2nc(-c3ccccc3)cc(=O)[nH]2)cc1 | 5.9% | -4.7 | 7.8%[10 µM]
CNC(=O)c1nnsc1S(=O)c1ccc(Cl)cc1 (centres undefined) | 14.1µM* | . | -142.1%
CC(C)OC(=O)Cn1nnc(-c2ccccc2)n1 | -7.3%[1.84 µM] | -9.0 | 30.2%
Cc1nn(C)c(C(=O)N/N=C/c2cccc3ccccc23)c1Cl | 20.9% | 47.8 | ?
N#Cc1c(-c2ccccc2)cc(C2CC2)nc1SCC(=O)c1cccs1 | 23.7% | 23.4 | -16.9%
COC(=O)CN(c1c(C)cccc1C)S(C)(=O)=O | 12.0% | -86.1* | -1.4%
C/C=C/c1ccc(OCCCNC2CCCC2)c(OC)c1 | 7.0% | ? | 2.0%
Clc1ccc(OCc2nc(-c3ccc(Br)o3)no2)cc1 | 3.8% | 3.8 | -11.6%
O=C(C[n+]1cccc2ccccc21)c1ccccc1 | -14.2% | ? | 7.1%[10 µM]
COc1ccc(NC(=O)c2ccc(C#N)cc2)cc1NS(=O)(=O)c1ccc(F)cc1 | 23.8% | 7.7 | 1µM*
CSc1nnc2c3c4c(sc3nc(-n3nc(C)cc3C)n12)COC(C)(C)C4 | 23.7% | 13.8 | -5.5%
CC(C)(C)c1ccc(C2CC2C(=O)N/N=C\c2ccc[nH]2)cc1 (centres undefined) | 2.51µM* | . | -67.6%[10 µM]
COc1ccc(C=O)cc1Cn1ccnc1 | 7.2%[9.22 µM] | . | 14.2%[10 µM]
CNC(=O)c1ccc(-c2sc3nc(N4CCOCC4)c4c(c3c2N)CCCC4)o1 | 17.0% | -16.8 | -24.2%[10 µM]
COc1ccccc1OCc1ccc(C(=O)NN)cc1 | -16.9% | -0.7 | -16.9%
CCC(NC(=O)c1ccccc1NC(=O)c1ccco1)C(=O)NNC(=O)c1ccncc1 (centres undefined) | 16.6%[9.22 µM] | . | 21.1%[10 µM]
O=C(Nc1ccc(S(=O)(=O)N2CCOCC2)cc1)C1COc2ccccc2O1 (centres undefined) | 13.3% | ? | -1.7%
O=C(NCc1cccs1)C1CCCN(c2ncccn2)C1 (centres undefined) | -2.4% | -86.0* | -4.6%[1.9 µM]
Cc1cccc(N2C(=O)CC(SC(=Nc3ccccc3)Nc3ccccc3)C2=O)c1 (centres undefined) | 3.16µM* | 1.5 | .
O=C(/C=C/c1cccc2ccccc12)c1ccncc1 | -12.1% | 62.0 | 6.6%[10 µM]
COc1ccc(C(=O)OCCN2CCOCC2)cc1OC | -6.3% | ? | -0.4%
CCOc1ccc(/C=C/c2c([N+](=O)[O-])c(=O)n(C)c(=O)n2C)cc1 | -18.5% | . | 7.94µM*
Cc1cc(OCC(=O)Nn2cnnc2)ccc1Br | -9.2%[9.22 µM] | ? | -15.8%
SMILES | HTT aggregate | PNC inhibitor | HTT cytoprotect
Cc1sc(-n2c(C)ccc2C)c(C#N)c1C | ? | 16.8 | ?
O=C1/C(=C/c2ccccc2)[C@@H](NC2CCCCC2)c2ccccc21 | . | . | -67.1%[10 µM]
CCOC(=O)Cn1nnc(-c2ccccc2)n1 | -17.7% | -100.0* | -15.8%[10 µM]
CCSc1nnc(NC(=O)[C@@H](NC(=O)c2cccc(C)c2)C(C)C)s1 | 5.1% | 7.2 | 1.3%[1.9 µM]
CCCCC(CC)C(=O)Oc1ccc(O)c(C(C)(C)C)c1 (centres undefined) | 19.2%[9.22 µM] | . | -13.4%
Cc1ccc(NC(=O)c2ccccc2-c2ccc(C(F)(F)F)cc2)cc1S(=O)(=O)N1CCOCC1 | 22.9% | 49.3 | -32.1%[10 µM]
CC1(C)c2ssc(=S)c2-c2ccccc2N1C(=O)c1ccco1 | 13.2% | 16.6 | 3.4%[10 µM]
CC1C/C(=C\c2cccnc2)C(=O)/C(=C/c2cccnc2)C1 (centres undefined) | 3.55µM* | -116.4* | -23.6%[10 µM]
Brc1ccc(CSc2nnc(-c3ccccn3)n2Cc2ccco2)cc1 | -13.5% | 23.4 | 10.7%[0.074 µM]
O=C(O)[C@H]1CCCC[C@H]1C(=O)Nc1cc([N+](=O)[O-])ccc1F | 16.7% | -19.5 | -15.6%[10 µM]
CC(C)=NOc1cc(NC(=O)CCl)cc([N+](=O)[O-])c1 | 3.16µM* | 20.4 | .
CCC1CCc2c(sc(NC(=O)C3c4ccccc4Oc4ccccc43)c2C(N)=O)C1 (centres undefined) | 9.8% | -94.9* | 7.5%[10 µM]
CCOC(=O)c1ccc(-c2c(C(=O)OCC)oc3cc(O)c(CC)cc3c2=O)o1 | 5.62µM* | 1.6 | -29.0%[0.074 µM]
COc1ccc(CCNc2nnc(Sc3nnnn3-c3ccccc3)s2)cc1OC | ? | -96.5* | -81.6%[10 µM]
COc1cc(C2=NOC(C(=O)NCc3ccc(F)cc3)C2)cc(OC)c1OC (centres undefined) | 7.7% | -121.0* | -78.1%[10 µM]
COc1ccc(OC)c(NC(=O)COC(=O)Cc2ccc(-c3ccccc3)cc2)c1 | -6.5% | ? | -6.2%[10 µM]
CCCN=C(C)C1=C(O)c2ccccc2C1=O | -11.0% | 86.5 | .
O=P(c1ccccc1)(c1ccccc1)C(c1ccccn1)P(=O)(c1ccccc1)c1ccccc1 | -21.2%[9.22 µM] | . | -25.6%[10 µM]
NNC(=O)c1n[nH]c(=O)c2ccccc12 | -14.0%[9.22 µM] | . | -5.1%[10 µM]
COC(=O)CC1=C(C(=O)OC)C(c2cccs2)C(C#N)=C(N)O1 (centres undefined) | -1.9% | -119.4* | -14.1%[10 µM]
CN(C)S(=O)(=O)c1ccc(Cl)c(C(=O)Nc2nc3ccccc3[nH]2)c1 | -14.3% | . | -15.8%
Cc1cc(C)cc(C(=O)NCC(=O)OCC(=O)NCC(F)(F)F)c1 | 8.9% | . | -35.9%
COc1ccc2[nH]cc(C(O)CN3CCN(c4ccccc4)CC3)c2c1 (centres undefined) | ? | 3.9 | -41.0%[0.074 µM]
COc1ccc(S(=O)(=O)C(C#N)c2nc3ccccc3nc2N2CCCCC2)cc1 (centres undefined) | -27.9% | -2.0 | -18.2%[0.074 µM]
Cc1c(CNC2CCCC2)c(C(=O)O)c(C)n1Cc1ccccc1 | 0.794µM* | ? | 114.7%[10 µM]
SMILES | HTT aggregate | PNC inhibitor | HTT cytoprotect
Cc1ccc(S(=O)(=O)N2CCCC(C(=O)NCCC(C)C)C2)cc1 (centres undefined) | 12.5%[9.22 µM] | . | -1.8%[10 µM]
O=C(c1ccco1)N1CCN(S(=O)(=O)Cc2ccccc2Cl)CC1 | 12.1% | . | -44.3%
CCOC(=O)c1nc(-c2ccc(OC)c(OC)c2)no1 | 0.631µM* | . | -76.5%[10 µM]
COc1ccc(NC(=S)N(CCCN2CCC(C)CC2)Cc2cccs2)cc1 | -2.1% | . | -32.5%
Cc1cc(NC(=O)CN2CC(C)OC(C)C2)n(-c2nc3ccccc3s2)n1 (centres undefined) | -1.7% | -99.2* | -11.8%
N#CCC(=O)Nc1ccccc1C(=O)O | -11.8% | 29.9 | -0.4%[10 µM]
O=[N+]([O-])c1cc(S(=O)(=O)/N=C(/c2ccccc2)N2CCOCC2)ccc1Cl | 0.0% | . | .
C=CCOc1c(Cl)cc(CNc2ccc(N(C)C)cc2)cc1OC | -2.3% | ? | ?
CN(C)S(=O)(=O)c1cc(NC(=O)COC(=O)CCSc2ccc(Cl)cc2)ccc1Cl | 17.1% | -87.9* | .
CC(=O)Nc1cc(C)c2nc(NC(C)=O)sc2c1 | 5.3%[9.22 µM] | . | -0.7%[10 µM]
O=C(CNC(=O)c1ccccc1)NC1(C(=O)NC2CCCC2)CCCCC1 | -5.1% | 6.4 | -73.9%
O=S(=O)(c1cc(Cl)cc(Cl)c1)N1CCCC1c1nc2ccccc2s1 (centres undefined) | -5.0% | -100.0* | 14.8%[10 µM]

Compound activity deposited in PubChem BioAssay by National Center for Advancing Translational Sciences (NCATS).
